Results filed as inconclusive are left out. The source made the active and inactive calls. Unless noted, the call rests on the fitted dose curve; in most records, active means well fitted curve in the direction sought with a large enough effect; inconclusive means small, poorly fitted or top-dose-only effect, or another doubt; inactive means no such curve, though single readings can be large; an effect the other way counts as inactive or inconclusive.

Assay [1] in a line: S16 Schwann cell viability assay (CellTiter-Glo assay) (AID 624031).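 Further: native untransfected S16 rat Schwann cells; cellular ATP luminescence as a viability measure; plate controls were DMSO-treated cells for no effect and cell-free wells for full effect; nearly all actives have a fitted effect of over 70% in size.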 Put shortly:
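Cells were seeded at 500-750 per well in phenol red-free DMEM with 10% FBS and left overnight. Compounds or DMSO were pinned in, incubation ran 24 h at 37 °C/5% CO2, then CellTiter-Glo reagent was added and luminescence measured.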
(In general: In ATP-based viability assays light output follows the ATP content of the culture.)

The nature of assay [2]: S16 Schwann cell PMP22 intronic element firefly luciferase assay (AID 624032).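 Further: plate controls were DMSO for no effect and PTC124 positive control mean for full effect; nearly all actives have a fitted effect of over 30% in size.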 An outline of the steps:
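Rat S16 Schwann cells stably carrying firefly luciferase driven by a PMP22 intronic element, in 10% FBS, treated 24 h at 37 C. ONE-Glo luminescence normalized to PTC124 control and DMSO (0%); curves classed by r2, magnitude and activity.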

A short description of assay [3]: S16 Schwann cell PMP22 intronic element beta-lactamase assay (AID 624044; calls by dose curve;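 further: 0% = DMSO and -100% = potassium clavulanate positive control; nearly all actives have a fitted effect of over 15% in size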). The note with it: S16 rat Schwann cells, PMP22 element beta-lactamase FRET, 24 h; ratio activity, negative = inhibition: at 38.3 µM (top of the series) unless noted. Put shortly: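 Rat S16 Schwann cells with beta-Lac driven by a PMP22 intronic element, compound-treated 24 h at 37 °C. LiveBLAzer FRET B/G read: 460 nm normalized to potassium clavulanate vs DMSO; 535 nm FRET as viability; concentration-effect curves classified.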

Assay [4] concerns ATS189. The assay is described as follows: qHTS profiling for inhibitors of Plasmodium falciparum proliferation (AID 504749). Further: nearly all actives have a fitted effect of over 60% in size. Further: potency means the concentration at half of the fitted maximal effect.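 On activity, negative = inhibition: 0% = DMSO vehicle and full inhibition = artemisinin control.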 The note with it: P. falciparum in erythrocytes, SYBR Green DNA, 72 h; series mostly up to 28.7 µM. Put shortly: (§1)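 P. falciparum-infected erythrocytes (0.3% parasitemia, 2.5% hematocrit) incubated with compound 72 h at 37 C, 5% CO2. Parasite DNA detected by SYBR Green after lysis, overnight at room temperature; normalised to 0.29 uM artemisinin and DMSO.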
(Quantitative high-throughput screening tests each substance at several concentrations.)

Assay [5] relates to ATS95. The description is as above. Particulars: P. falciparum in erythrocytes, SYBR Green DNA, 72 h; series mostly up to 28.7 µM. Put shortly: as §1
The subject of assay [6] is CP192. The assay is described as above. Particulars: P. falciparum in erythrocytes, SYBR Green DNA, 72 h; series mostly up to 28.7 µM. Put shortly:
as §1

The test system of assay [7] is CP194. Described as above. Particulars: P. falciparum in erythrocytes, SYBR Green DNA, 72 h; series mostly up to 28.7 µM. Put shortly:
as §1

Assay [8] concerns CP203. The assay is described as above. The note with it: P. falciparum in erythrocytes, SYBR Green DNA, 72 h; series mostly up to 28.7 µM. Put shortly:
as §1

Assay [9] has as its system CP247. Described as above. The note with it: P. falciparum in erythrocytes, SYBR Green DNA, 72 h; series mostly up to 28.7 µM. An outline of the steps:
as §1

Assay [10] deals with CP250. The assay is described as above. Particulars: P. falciparum in erythrocytes, SYBR Green DNA, 72 h; series mostly up to 12.8 µM. An outline of the steps:
as §1

Assay [11] concerns CP256. The description is as above. The note with it: P. falciparum in erythrocytes, SYBR Green DNA, 72 h; series mostly up to 28.7 µM. Put shortly: as §1
Assay [12] deals with CP266. The description is as above. The note with it: P. falciparum in erythrocytes, SYBR Green DNA, 72 h; series mostly up to 12.8 µM. An outline of the steps:
as §1

The subject of assay [13] is CP269. Described as above. The note with it: P. falciparum in erythrocytes, SYBR Green DNA, 72 h; series mostly up to 28.7 µM. Put shortly: as §1
The subject of assay [14] is CP297. Described as above. The note with it: P. falciparum in erythrocytes, SYBR Green DNA, 72 h; series mostly up to 28.7 µM. Put shortly:
as §1

The test system of assay [15] is DFO2036. The assay is described as above. Particulars: P. falciparum in erythrocytes, SYBR Green DNA, 72 h; series mostly up to 28.7 µM. An outline of the steps: as §1
The subject of assay [16] is Dd2. The assay is described as above. The note with it: P. falciparum in erythrocytes, SYBR Green DNA, 72 h; series mostly up to 28.7 µM. Put shortly: as §1
Assay [17] deals with FAB9. The assay is described as above. The note with it: P. falciparum in erythrocytes, SYBR Green DNA, 72 h; series mostly up to 28.7 µM. An outline of the steps:
as §1

Assay [18] concerns HB3. The assay is described as above. The note with it: P. falciparum in erythrocytes, SYBR Green DNA, 72 h; series mostly up to 28.7 µM. Put shortly:
as §1

Assay [19] deals with N140. The assay is described as above. The note with it: P. falciparum in erythrocytes, SYBR Green DNA, 72 h; series mostly up to 28.7 µM. Put shortly:
as §1

Assay [20] deals with PC49. The assay is described as above. Particulars: P. falciparum in erythrocytes, SYBR Green DNA, 72 h; series mostly up to 28.7 µM. An outline of the steps: as §1

In the case of `C[N+]1([O-])[C@@H]2CC[C@H]1CC(OC(=O)[C@@H](CO)c1ccccc1)C2` (stereo not given in full), the Potency entry in assay [1], in assay [2], in assay [3], in assay [4], in assay [5] and in assay [6] was “inactive” throughout. The Potency entry in assay [7], in assay [8], in [9], in assay [10], in [11] and in assay [12] was “inactive” in each case. Moreover, the Potency entry in assay [13], in assay [14], in [15], in [16], in assay [17] and in [18] was “inactive” in each case. The Potency result in assay [19] and in assay [20] was “inactive” throughout.

As to `CC1=C2[C@@H]3OC(=O)[C@@H](C)[C@@H]3CC[C@]2(C)C=CC1=O`, the Potency result in assay [1], in assay [2], in assay [3], in assay [5], in [6] and in [7] was “inactive” in each case. The Potency result in [8], in [12], in [13], in [14], in assay [16] and in assay [17] was “inactive” in each case. The Potency result in assay [18] and in assay [20] was “inactive” throughout.

For `CC(C)c1c(CN(C)[C@@H](C)Cc2ccccc2)n(C)n(-c2ccccc2)c1=O`, the Potency entry in assay [1], in assay [2], in assay [4], in assay [5], in assay [6] and in [7] was “inactive” throughout. Further, the Potency result in [8], in assay [9], in [10], in assay [11], in assay [12] and in assay [13] was “inactive” each time. Moreover, the Potency result in assay [14], in assay [15], in assay [16], in [17], in [18] and in assay [19] was “inactive” throughout. Moreover, the Potency result in assay [20] is “inactive”. The ratio activity, negative = inhibition in assay [3] was -8.16% [at 17.1 µM] (active).

Take `N[C@H]1C[C@H]1c1ccccc1`: the Potency entry in [1], in [2], in assay [3], in assay [4], in assay [5] and in assay [6] was “inactive” throughout. In addition, the Potency entry in [7], in assay [8], in [9], in assay [10], in assay [11] and in assay [12] was “inactive” each time. Besides, the Potency result in assay [13], in assay [14], in assay [15], in [16], in assay [17] and in assay [18] was “inactive” in each case. For the same compound, the Potency entry in assay [19] and in assay [20] was “inactive” each time.

As for `CN[C@@H](C)[C@H]1CC[C@@H](N)[C@@H](O[C@@H]2[C@@H](O)[C@@H](O[C@H]3OC[C@@](C)(O)[C@@H](NC)[C@@H]3O)[C@H](N)C[C@@H]2N)O1` (tested in a mixture with another compound), the Potency result in assay [1], in assay [2], in assay [3], in assay [4], in assay [5] and in assay [6] was “inactive” in each case. Besides, the Potency result in assay [7], in assay [8], in assay [9], in assay [10], in assay [11] and in assay [12] was “inactive” each time. In addition, the Potency result in assay [13], in assay [14], in [15], in [16], in assay [17] and in assay [18] was “inactive” in each case. Further, the Potency entry in assay [19] and in assay [20] was “inactive” in each case.

Consider `C[C@@H]1O[C@H](O[C@@H]2C=C3CC[C@H]4[C@@H](CC[C@]5(C)[C@@H](c6ccc(=O)oc6)CC[C@]45O)[C@@]3(C)CC2)[C@@H](O)[C@H](O)[C@@H]1O`, for which the Potency result in assay [1], in [3], in assay [4], in assay [5], in assay [6] and in assay [7] was “inactive” in each case. For the same compound, the Potency entry in assay [8], in assay [9], in assay [10], in assay [11], in [12] and in assay [13] was “inactive” in each case. In addition, the Potency entry in [14], in assay [15], in assay [16], in assay [17], in [18] and in assay [19] was “inactive” each time. Moreover, in assay [20], the Potency result is “inactive”.

As to `CC[C@]1(c2cccc(O)c2)CCCCN(C)C1`, the Potency entry in [1], in [2], in [3], in [9], in assay [10] and in assay [11] was “inactive” each time. For the same compound, the Potency entry in assay [12], in assay [17], in assay [18] and in assay [20] was “inactive” each time. Moreover, the Potency is 3.16 µM (active) in assay [16] and 3.98 µM (active) in assay [19].

For the origin of these results see PubChem BioAssay (NCATS).
